GLP1R cytotox = cytotoxicity counter-screen for GLP-1 receptor inverse agonists | HEK293 cAMP-luciferase reporter cells, luminescence, 24 h | Potency, µM (doses to about 38.3 µM), most hits filed as inhibitors | 0.13% of 410,000 active;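 further: loss of luciferase light is scored as toxicity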
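Step one: seed cells (200 cells/uL, DMEM with 10% Nu serum, 1% pen-strep). Step two: 12-hour incubation at 37 deg C. Step three: pin 23 nL compound, incubate 24 hr. Step four: add luciferase reagent, read luminescence 12 min later.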
CCT chaperon mod = cytosolic chaperonin activity modulation | activity change, % (no concentration beside the values), hits read low | purified chaperonin ATPase assay, HTRF ADP detection, 30 min | 0.3% of 360,000 active | AID 651819; in the data active means activity change below about -30%
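Enzyme 40 or 20 nM (batch-dependent) in Tris pH 7.4/KCl/MgCl2/DTT; cpd 76 uM single point; ATP 10 uM; 30 min 37 °C; Transcreener ADP HTRF detection, 30 min RT; ratio 665/615.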
Mm-Cpn inhibitor = blocks the Methanococcus maripaludis chaperonin Mm-Cpn; purified Mm-Cpn ATPase, ADP Transcreener TR-FRET; Potency, µM (top dose mostly 76.9 µM), most hits filed as inhibitors; 0.031% of 330,000 active; further: nearly all actives have a fitted effect of over 80% in size
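Purified archaeal Mm-CPN (25nM final) preincubated 10 min at 37degC with compound, then 10uM ATP for 30 min at 37degC; ADP measured by HTRF Transcreener TR-FRET; buffer 30 mM TRIS pH 7.4, 100mM KCl, 5mM MgCl2, 1mM DTT.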
GLP-1R agonist = GLP-1 receptor (human) agonism | P43220 | 0.007% of 380,000 active | HEK293 GLP-1R CRE-luciferase, luminescence, 4-6 h; cells express a hypersensitive GLP-1R form | Potency, µM (highest dose often 45.6 µM), usual class: activators
Target sequence (P43220 whole entry, looked up): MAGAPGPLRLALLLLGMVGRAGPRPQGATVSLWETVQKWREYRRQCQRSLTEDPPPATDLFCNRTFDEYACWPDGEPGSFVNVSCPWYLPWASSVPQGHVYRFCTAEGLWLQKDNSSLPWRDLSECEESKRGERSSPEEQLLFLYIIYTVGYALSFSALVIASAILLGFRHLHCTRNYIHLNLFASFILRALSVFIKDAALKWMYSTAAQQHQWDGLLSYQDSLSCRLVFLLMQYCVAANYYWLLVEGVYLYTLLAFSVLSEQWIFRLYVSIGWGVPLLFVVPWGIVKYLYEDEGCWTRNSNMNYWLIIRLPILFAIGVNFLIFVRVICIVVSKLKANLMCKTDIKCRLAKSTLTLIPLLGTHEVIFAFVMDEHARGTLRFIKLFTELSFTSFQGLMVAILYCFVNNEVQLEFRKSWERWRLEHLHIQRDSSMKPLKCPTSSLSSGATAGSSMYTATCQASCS
GLP1R inv ag = acts as inverse agonist at human GLP-1 receptor; P43220; HEK293 GLP-1R CRE-luciferase, luminescence, 24 h; GLP-1R form is constitutively active; Potency, µM (titrated, usually from 38.3 µM), most hits filed as inhibitors; 1.6% of 410,000 active; AID 624417; further: nearly all actives have a fitted effect of over 55% in size
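Readout was luciferase luminescence, measured 12 min after detection reagent at room temperature. Beforehand, GLP-1R reporter HEK293 cells had sat 12 h, then received compounds for 24 hr at 37 deg C.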
uPA surface inh = inhibitors of cell surface uPA generation | cell surface uPA generation assay, qHTS | Potency, µM (top dose mostly 38.3 µM), hits mostly inhibitors | 0.31% of 330,000 active | AID 540303; active means well fitted inhibition curve with a large enough effect; inconclusive means small, poorly fitted or top-dose-only effect; inactive means no such curve, though single readings can be large or run the other way; tested in mouse RAW 264.7 cells; further: nearly all actives have a fitted effect of over 55% in size
Hits are given with their value; 0 = inactive; ? = inconclusive; - = not tested or not shown. Sampled rows, rich in hits. Any-hit rate of the full collection: about 2.2%. Unless noted, the call rests on the fitted dose curve; in most records, active means well fitted curve in the direction sought with a large enough effect; inconclusive means small, poorly fitted or top-dose-only effect, or another doubt; inactive means no such curve, though single readings can be large; an effect the other way counts as inactive or inconclusive.

SMILES	GLP1R cytotox	CCT chaperon mod	Mm-Cpn inhibitor	GLP-1R agonist	GLP1R inv ag	uPA surface inh
CCOc1ccccc1N(CC(=O)Nc1ccc(OC)c(Cl)c1)S(=O)(=O)c1ccccc1	0	-	-	0	0	-
CC1(C)CC2CC(C)(CN2S(=O)(=O)c2cccc(C(=O)OCC(N)=O)c2)C1 (centres undefined)	0	0	0	0	0	0
Cc1ccccc1OCc1nc2ccccc2n1Cc1ccccc1Cl	0	-	-	-	3.5µM	-
COCCCNC(=S)N/N=C/c1ccc(O)cc1O	0	0	0	0	0	0
CN(C)CCNC(=O)c1ccc(-n2c(-c3ccccc3)cc3c2CCCC3)cc1	0	-	-	-	?	-
CCN(CC)CCn1c2ccccc2c2nc3ccccc3nc21	0	0	0	0	?	10µM
Cc1ccc(NC(=O)C2C(c3ccccc3)C2(Cl)Cl)c(C)c1 (centres undefined)	0	0	0	0	11µM	0
CC(C)c1ccc(NC(=O)c2cc(S(=O)(=O)N(C)C3CCCCC3)ccc2F)cc1	0	-	-	-	10µM	-
C=CC[C@@H](CC(=O)N(CCO)Cc1ccccc1)C(=O)N[C@H](COC(=O)[C@@H](CC=C)Cc1ccc(F)cc1)C(C)(C)C	?	0	0	0	?	?
CCC(=O)Oc1ccc(NC(=O)CSCc2ccccc2)cc1	0	0	0	0	0	10µM
Cc1cc(C)cc(NC(=O)c2sc3nc[nH]c(=O)c3c2C)c1	0	-	-	-	0	-
Cc1ccc(C)c2[nH]c(=O)c(C(c3nnnn3Cc3ccco3)N3CCc4ccccc4C3)cc12 (centres undefined)	0	0	?	0	10µM	0
Cc1cc(C)c(-c2csc(NC(=O)c3cc([N+](=O)[O-])ccc3N3CCOCC3)n2)c(C)c1	0	0	0	0	8.9µM	0
CCCCNC(=O)c1cccc(S(=O)(=O)N2CC3(C)CC2CC(C)(C)C3)c1 (centres undefined)	0	0	0	0	10µM	2.2µM
CCOc1cccc(-c2cc(C(=O)N3N=C(C)CC3(O)C(F)F)c3ccccc3n2)c1 (centres undefined)	0	0	0	0	11.2µM	0
CCOc1ccc(Nc2cc(C)nc3nncn23)cc1	0	-	-	-	0	-
O=C(Nc1ccccc1F)c1cnc(N2CCCCC2)c2ccccc12	0	-	-	-	?	-
CC(C)CNC(=O)c1nc(-c2ccccc2)n(-c2ccccc2)n1	0	0	0	0	13µM	0
Oc1ccc(CNc2ccccc2)c2cccnc12	?	0	0	0	6.3µM	0
COc1cccc(CNC(=O)Cc2c(C)c3c(cc(C)c4c(C)coc43)oc2=O)c1	0	-	-	-	0	-
Cc1cccc(CSc2cn(CC(=O)N3CCCCC3)c3ccccc23)c1	0	-	-	-	0	-
C=CCc1ccccc1OCC(=O)NNC(=S)NCc1ccccc1	?	-33.5	0	0	?	0
COc1ccc(C(c2nnnn2C2CCCC2)N2CCC(C)CC2)c(OC)c1 (centres undefined)	0	0	0	0	10µM	0
O=C(Nc1cccc([N+](=O)[O-])c1)Nc1cccc([N+](=O)[O-])c1	0	0	?	0	?	0
Cc1cccc(OCC(=O)Nc2c(C(=O)N3CCN(c4ccccc4)CC3)oc3ccccc23)c1	0	-	-	-	0	-
SMILES	GLP1R cytotox	CCT chaperon mod	Mm-Cpn inhibitor	GLP-1R agonist	GLP1R inv ag	uPA surface inh
O=C(Nc1ccc2c(c1)OCCO2)NC1(C(F)(F)F)Oc2ccccc2O1	0	0	0	0	?	2.51µM
Cc1cc(C(=O)N2CCc3c([nH]c4ccccc34)C2c2c(F)cccc2Cl)no1 (centres undefined)	0	0	0	0	10µM	0
CC(=O)c1ccc(Sc2ccccc2)c([N+](=O)[O-])c1	0	0	0	0	0	0
CC(C)CCNC(=O)CCn1c(=O)c2cccn2c2cccnc21	0	-	-	-	0	-
CCOC(=O)Nc1ccc2c(c1)C(=NO)c1ccccc1-2	0	0	-	0	?	0
COc1ccc(N(CC(=O)Nc2ccc(Cl)cc2)S(=O)(=O)c2c(C)n[nH]c2C)cc1	0	0	0	0	?	?
CCC(C)C1OC2(C=CC1C)CC1CC(C/C=C(\C)C(OC3CC(OC)C(OC4CC(OC)C(NC(C)=O)C(C)O4)C(C)O3)C(C)/C=C/C=C3\COC4C(O)C(C)=CC(C(=O)O1)C34O)O2 (centres undefined) (tested in a mixture with another compound)	-	-	-	0	-	-
Cc1ccc(CSc2nc3c(c(N(C)C)n2)CCCC3)cc1	0	0	0	0	11.2µM	0
CCOCCCn1c(SCC(=O)NC2CCCCC2)nc2ccccc2c1=O	0	-86	-	0	0	-
CCOC(=O)C(C)/C(C)=N/NC(N)=S (centres undefined)	0.56µM	0	0	0	?	0
CCOc1ccc(/C=N/NC(=O)Cc2csc(Nc3cccc(C(F)(F)F)c3)n2)cc1	0	0	0	0	2.24µM	0
Cc1cc(C)cc(C(=O)Nc2c(C(=O)Nc3ccccc3F)oc3ccccc23)c1	0	-	-	0	0	-
COc1ccc(-c2onc(C)c2C)cc1S(=O)(=O)N1c2ccccc2CC1C (centres undefined)	0	-	-	-	0	-
COc1ccccc1CNC(=O)c1c2c(nc3ccccc13)C(=O)N(C1CCCCC1)C2	0	-	-	-	0	-
Cc1nc(Nc2ccccc2O)c2oc3ccccc3c2n1	0	0	0	0	0	0
Cc1ccc(Nc2c(-c3ccsc3)nc3c(C)cccn23)cc1	0	-	-	-	?	-
CCC(=O)N1CCc2cc(S(=O)(=O)CCC(=O)NCc3cccc(OC)c3)ccc21	0	-66	0	0	0	0
OCCNCCSc1ccc(Cl)cc1	0	0	?	0	0	0
CCN(CC)S(=O)(=O)c1cccc(NC(=O)Nc2cccc(C(F)(F)F)c2)c1	?	0	0	0	7.94µM	0
Cc1ccc([C@@H]2CC=C(C(=O)O)[C@H](c3ccc(Br)cc3)N2S(=O)(=O)c2ccccc2C)cc1	0	0	0	0	11µM	0
O=C(N/N=C/c1ccc([N+](=O)[O-])o1)c1cc2c(ccc3ccccc32)o1	0	0	0	0	0	?
COCCCNC(=O)c1cccc(S(=O)(=O)N2CC3(C)CC2CC(C)(C)C3)c1 (centres undefined)	0	0	0	0	0	6.3µM
O=C(Nc1cccc(Cl)c1)OCCOc1ccccc1	0	0	0	0	?	0
OCCNCCCCSc1ccc(Cl)cc1	0	0	0	0	?	8.9µM
CCCCCC[C@@H](CCC)C(=O)O	-	-	-	0	-	-
Cc1ccc(Cl)cc1-n1ncc2c(NCCCc3ccccc3)ncnc21	0	-	-	-	11µM	-
CCOC(=O)c1nnn(-c2nonc2N)c1CSc1ccccc1	0	0	0	0	0	0

Assay outcomes deposited in PubChem by National Center for Advancing Translational Sciences (NCATS).
